Where a name gives a salt, the structure may show the parent alone.

For the experiment, the system named is Drosophila S2 cl14 SmoIP sensor cells. Description: normalized SmoIP GFP fluorescence (untreated unstimulated = 0%, untreated Hh-stimulated = 100%); higher = more Smo activation sensor fluorescence. The note with it: compound concentration: 2 uM, 24 h.
The mark [1] stands for this setting: stimulation: Hh conditioned medium (+Hh).
Where [2] appears, read: stimulation: mock conditioned medium (-Hh).
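Further: flow cytometry read-out as median GFP intensity of gated cells, compounds added 30 min before Hh-conditioned or mock medium, mock-treated cells serving as unstimulated baseline.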

Consider `CC(C)c1noc(N2CCC(COc3ccc(-c4ccc(S(C)(=O)=O)cc4)nc3)CC2)n1`, for which the “normalized SmoIP GFP fluorescence” value is 110% under setting [1] and -3.09% under setting [2].

Consider `O=C(CCCS)NC1CCN(C(=O)COc2ccc(Cl)cc2Cl)CC1` [k-ras-g12c-inhibitor-6], for which the “normalized SmoIP GFP fluorescence” value was 113% under setting [1] and -2.82% under setting [2].

Regarding `Cc1nccn1CC1CCc2c(c3ccccc3n2C)C1=O` (stereo not given) [Ondansetron-hydrochloride], the “normalized SmoIP GFP fluorescence” value runs as follows: under setting [1], 109%; under setting [2], -2.96%.

Take `CCC[C@H](NC(=O)/C(C#N)=C/c1cccc(Br)n1)c1ccccc1`: the “normalized SmoIP GFP fluorescence” value by setting is: under setting [1], 114%; under setting [2], 15.7%.

As to `CC(=O)OCC(=O)NCCCOc1cccc(CN2CCCCC2)c1` [roxatidine-acetate-hcl], the “normalized SmoIP GFP fluorescence” value reads like this: under setting [1], 142%; under setting [2], -6.97%.

With `CCS(=O)(=O)N1CC(CC#N)(n2cc(-c3ncnc4[nH]ccc34)cn2)C1`, the “normalized SmoIP GFP fluorescence” value by setting is: under setting [1], 110%; under setting [2], -0.775%.

For the compound `CC(C)c1cc(-c2ccc(F)c3ccccc23)nc(N)n1`, the “normalized SmoIP GFP fluorescence” value is, setting by setting: under setting [1], 144%; under setting [2], -7.78%.

For the compound `Cc1ccc(=O)n(-c2ccccc2)c1` [pirfenidone], the “normalized SmoIP GFP fluorescence” value is 107% under setting [1] and -3.16% under setting [2].

Regarding `COc1cc(Nc2ncc(F)c(Nc3ccc4c(n3)NC(=O)C(C)(C)O4)n2)cc(OC)c1OC`, the “normalized SmoIP GFP fluorescence” value was 112% under setting [1] and -1.11% under setting [2].

As to `CC[C@H](CO)Nc1nc(NCc2ccccc2)c2ncn(C(C)C)c2n1` [Roscovitine], the “normalized SmoIP GFP fluorescence” value under setting [1] came to 121% and the “normalized SmoIP GFP fluorescence” value under setting [2] turned out to be 5.12%.

On to `COc1ccc(C[C@H](NC(=O)[C@H](C)NC(=O)CN2CCOCC2)C(=O)N[C@@H](Cc2ccccc2)C(=O)[C@@]2(C)CO2)cc1`, for which the “normalized SmoIP GFP fluorescence” value was 86.4% under setting [1] and 15.1% under setting [2].

With `Cc1ccc(N(CC2=NCCN2)c2cccc(O)c2)cc1` [phentolamine-mesilate], the “normalized SmoIP GFP fluorescence” value by setting is: under setting [1], 128%; under setting [2], -15.3%.

In the case of `CC(=O)c1c(C)c2cnc(Nc3ccc(N4CCNCC4)cn3)nc2n(C2CCCC2)c1=O`, the “normalized SmoIP GFP fluorescence” value stood at 150% under setting [1] and 3.72% under setting [2].

Take `COc1cccc(C=NCCN=Cc2cccc(OC)c2[O-])c1[O-].[Cl-].[Mn+3]`: the “normalized SmoIP GFP fluorescence” value by setting is: under setting [1], 114%; under setting [2], -2.2%.

Consider `COc1cccc(-c2cc(=O)c3ccccc3o2)c1N`, for which the “normalized SmoIP GFP fluorescence” value reads like this: under setting [1], 115%; under setting [2], 2.64%.

For the compound `Cc1ccc(S(=O)(=O)OCC(=O)Nc2ccc(C(=O)O)c(O)c2)cc1`, the “normalized SmoIP GFP fluorescence” value is, setting by setting: under setting [1], 112%; under setting [2], -9.58%.

Turning to `Oc1ccc(Nc2nc(-c3ccc(Cl)cc3)cs2)cc1`, the “normalized SmoIP GFP fluorescence” value runs as follows: under setting [1], 113%; under setting [2], -0.151%.

On to `O=S(=O)(c1ccccc1)N(CC(F)(F)F)c1ccc(C(O)(C(F)(F)F)C(F)(F)F)cc1`, for which the “normalized SmoIP GFP fluorescence” value by setting is: under setting [1], 104%; under setting [2], -1.85%.

For `C[C@]12CCC(=O)C=C1[C@@H]1C[C@@H]1[C@H]1[C@@H]3[C@@H]4C[C@@H]4[C@@]4(CCC(=O)O4)[C@@]3(C)CC[C@@H]12` [Drospirenone], the “normalized SmoIP GFP fluorescence” value is, setting by setting: under setting [1], 110%; under setting [2], 1.03%.

In the case of `COc1cc2nccc(Oc3ccc(NC(=O)Nc4cc(C)on4)c(Cl)c3)c2cc1OC`, the “normalized SmoIP GFP fluorescence” value runs as follows: under setting [1], 111%; under setting [2], 1.89%.

`COC(=O)C1=C(C)NC(C)=C(C(=O)OC(C)C)C1c1cccc2nonc12` (stereo not given) [Isradipine(Dynacirc)]: the “normalized SmoIP GFP fluorescence” value by setting is: under setting [1], 112%; under setting [2], 3.72%.

Consider `COc1ccnc2[nH]cc(C(=O)C(=O)N3CCN(C(=O)c4ccccc4)C[C@H]3C)c12`, for which the “normalized SmoIP GFP fluorescence” value was 142% under setting [1] and 15.4% under setting [2].

Consider `CCc1c2c(nc3ccc(O)cc13)-c1cc3c(c(=O)n1C2)COC(=O)[C@]3(O)CC`, for which the “normalized SmoIP GFP fluorescence” value by setting is: under setting [1], 95.2%; under setting [2], 5.3%.

In the case of `CC(/C=C/C(=O)NO)=C\[C@@H](C)C(=O)c1ccc(N(C)C)cc1` [Trichostatin-A], the “normalized SmoIP GFP fluorescence” value is 276% under setting [1] and 77.5% under setting [2].

For the compound `NC(=O)c1cccc(-c2cccc(OC(=O)NC3CCCCC3)c2)c1`, the “normalized SmoIP GFP fluorescence” value by setting is: under setting [1], 134%; under setting [2], -7.15%.

Consider `C[C@H](Oc1cc(-c2cnn(C3CCNCC3)c2)cnc1N)c1c(Cl)ccc(F)c1Cl` [s-crizotinib], for which the “normalized SmoIP GFP fluorescence” value under setting [1] turned out to be 114% and the “normalized SmoIP GFP fluorescence” value under setting [2] was determined as 7.39%.

As for `CCCC(=O)Nc1ccc(OCC(O)CNC(C)C)c(C(C)=O)c1` (stereo not given) [acebutolol-hcl], the “normalized SmoIP GFP fluorescence” value under setting [1] came out at 106% and the “normalized SmoIP GFP fluorescence” value under setting [2] was -3.5%.

Turning to `COc1ccc(-c2oc3c(CC=C(C)C)c(O[C@@H]4O[C@H](CO)[C@@H](O)[C@H](O)[C@H]4O)cc(O)c3c(=O)c2O[C@@H]2O[C@@H](C)[C@H](O)[C@@H](O)[C@H]2O)cc1` [Icariin], the “normalized SmoIP GFP fluorescence” value was 92.7% under setting [1] and -3.27% under setting [2].

With `CC(C)N(CCCNC(=O)Nc1ccc(C(C)(C)C)cc1)C[C@H]1O[C@@H](n2cc(Br)c3c(N)ncnc32)[C@H](O)[C@@H]1O`, the “normalized SmoIP GFP fluorescence” value reads like this: under setting [1], 140%; under setting [2], 0.986%.

For `CNCc1ccc(C)c(NC(=O)c2ccc(Nc3nc(-c4ccccc4)c4ccccc4n3)cc2)c1`, the “normalized SmoIP GFP fluorescence” value under setting [1] was 124% and the “normalized SmoIP GFP fluorescence” value under setting [2] was determined as 11.6%.

Turning to `CCc1cc2c(cc1N1CCC(N3CCOCC3)CC1)C(C)(C)c1[nH]c3cc(C#N)ccc3c1C2=O`, the “normalized SmoIP GFP fluorescence” value turned out to be 148% under setting [1] and 8.36% under setting [2].

As for `CCCCc1nc2cc(/C=C/C(=O)NO)ccc2n1CCN(CC)CC`, the “normalized SmoIP GFP fluorescence” value under setting [1] was found to be 208% and the “normalized SmoIP GFP fluorescence” value under setting [2] was 34.2%.

Regarding `O=C(Nc1ccccc1)N1CCN(c2nc(-c3ccccc3)ns2)CC1`, the “normalized SmoIP GFP fluorescence” value by setting is: under setting [1], 104%; under setting [2], -0.889%.

On to `COc1cc(Nc2ncc3c(n2)-c2ccc(Cl)cc2C(c2c(F)cccc2OC)=NC3)ccc1C(=O)O`, for which the “normalized SmoIP GFP fluorescence” value runs as follows: under setting [1], 89.5%; under setting [2], 83%.

Consider `CNC(=O)c1ccc(N2C(=S)N(c3ccc(C#N)c(C(F)(F)F)c3)C(=O)C2(C)C)cc1F`, for which the “normalized SmoIP GFP fluorescence” value by setting is: under setting [1], 113%; under setting [2], 4.03%.

These data come from the supplement of paper PMC5662767.
